The source of these data is PubChem BioAssay (NCATS).

Structures are written as SMILES. Unmarked numbers belong to inactive results. Records with an inconclusive call do not appear. Activity calls are given as the source filed them. The call rests on the fitted dose curve; in most records, active means well fitted curve in the direction sought with a large enough effect; inconclusive means small, poorly fitted or top-dose-only effect, or another doubt; inactive means no such curve, though single readings can be large; an effect the other way counts as inactive or inconclusive.

Assay [1] deals with Glutathione peroxidase 1 (Homo sapiens) (UniProt P07203). As to the kind of experiment: Primary qHTS Assay for Inhibitors of Recombinant Selenoprotein Glutathione Peroxidase 1 (GPX1) (AID 1845191). Further: nearly all actives have a fitted effect of over 65% in size. The method, boiled down:
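GR-coupled assay: compounds preincubated 30 min at room temperature with GPX1, then reaction started with CHP; final 10 nM GPX1, 1 mM GSH, 0.5 mM CHP, 0.5 mM NADPH, 100 nM GR, 0.01% BSA, pH 7.5 Tris buffer. NADPH fluorescence (340/450 nm) read at 0 and 15 min.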

Assay [2] concerns the target Phospholipid hydroperoxide glutathione peroxidase GPX4 (Homo sapiens) (UniProt P36969). In words: Primary qHTS Assay for Inhibitors of Recombinant Selenoprotein Glutathione Peroxidase 4 (GPX4) (AID 1845192). Further: nearly all actives have a fitted effect of over 65% in size. On activity change, negative = inhibition: series mostly up to about 50 µM; on the % scale 0 is the no-effect control and ±100 the full control effect. A digest of the protocol: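 GR-coupled assay: recombinant GPX4 preincubated 30 min with compound at room temperature; final 200 nM GPX4, 1 mM GSH, 0.5 mM cumene hydroperoxide, 0.5 mM NADPH, 100 nM GR, 0.01% BSA, pH 7.5 Tris. NADPH fluorescence (340/450 nm) read at 0 and 15 min.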
Background: In qHTS, concentration-response curves come from the screen itself.

The target of assay [3] is Luciferin 4-monooxygenase (Photinus pyralis) (UniProt P08659). In words: Primary firefly luciferase (FLuc) qHTS assay for identification of artifact compounds. (AID 1845220). Further: nearly all actives have a fitted effect of over 60% in size.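 On activity change, negative = inhibition: series mostly up to about 54 µM; plate controls were DMSO vehicle for no effect and no enzyme for full effect.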 The method, boiled down:
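Enzymatic FLuc inhibition assay: compounds pre-exposed to luciferin/ATP (10 uM each) for 15 min, then purified P. pyralis enzyme at 10 nM added. Read-out: luminescence at 5 min.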

Assay [4] is described as follows: Primary fluorescence-based thiol-reactive (MSTI) qHTS assay for identification of artifact compounds. (AID 1845221). Further: nearly all actives have a fitted effect of over 65% in size. Further: potency means the concentration at half of the fitted maximal effect.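 On activity change, negative = thiol reactive: series mostly up to about 54 µM; thiol-reactive compounds lower the probe fluorescence signal.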 A digest of the protocol:
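Compounds were incubated 1 h at room temperature in the dark with the MSTI probe (4 uM) in PBS pH 7.4, 2% DMSO. Signals were normalized between Acetyl-MSTI and MSTI.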

Phospholipid hydroperoxide glutathione peroxidase GPX4 (Homo sapiens), sequence (P36969 whole entry, looked up): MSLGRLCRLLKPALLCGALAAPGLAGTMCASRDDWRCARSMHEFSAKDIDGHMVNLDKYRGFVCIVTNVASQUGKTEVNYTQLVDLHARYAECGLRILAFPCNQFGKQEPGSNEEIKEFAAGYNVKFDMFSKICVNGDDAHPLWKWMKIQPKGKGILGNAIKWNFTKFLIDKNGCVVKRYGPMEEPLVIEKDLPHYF
Glutathione peroxidase 1 (Homo sapiens), sequence (P07203 whole entry, looked up): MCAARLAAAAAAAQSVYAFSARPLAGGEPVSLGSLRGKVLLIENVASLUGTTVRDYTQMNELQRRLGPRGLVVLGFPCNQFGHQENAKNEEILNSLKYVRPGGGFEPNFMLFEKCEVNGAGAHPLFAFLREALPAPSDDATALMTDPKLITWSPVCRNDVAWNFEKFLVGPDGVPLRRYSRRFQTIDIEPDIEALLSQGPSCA

For the compound `O=C(O[C@@H]1O[C@H](CO)[C@@H](O)[C@H](O)[C@H]1O)c1ccccc1`, the Potency result in assay [1], in assay [2] and in assay [3] was “inactive” throughout. The Potency in assay [4] is 23.8 µM (active).
For the compound `C/C=C(\C)C(=O)OC1CC2C(CC=C3CC(OC4CC(OC)C(OC5CC(OC)C(OC6CC(OC)C(OC7CC(OC)C(OC8CC(OC)C(OC9OC(CO)C(O)C(O)C9O)C(C)O8)C(C)O7)C(C)O6)C(C)O5)C(C)O4)CCC32C)C2(O)CCC(C(C)=O)C12C` (stereo not drawn), the Potency entry in assay [1] and in assay [2] was “inactive” throughout. For the same compound, in assay [3], the activity change, negative = inhibition is 2.55% [at 11.6 µM]. The activity change, negative = thiol reactive in assay [4] was 7.96% [at 11.5 µM].
Take `CNc1nc(Nc2cn(C(C)(C)C#N)nc2C)ncc1C(F)(F)F`: the Potency entry in assay [1], in assay [2], in assay [3] and in assay [4] was “inactive” throughout.
As for `COc1cc(/C=C/C(=O)O[C@@H]2O[C@H](CO)[C@@H](O)[C@H](O)[C@H]2O)ccc1O`, the Potency entry in assay [1], in assay [2] and in assay [3] was “inactive” in each case. Further, in assay [4], the Potency was 4.65 µM (active).
`CCCc1[nH]nc2c1C(c1cc(Cl)cc(Cl)c1O)C(C#N)=C(N)O2` (stereo not drawn): the Potency result in assay [1], in assay [2], in assay [3] and in assay [4] was “inactive” throughout.
Take `CC(C)/C=C1/NC(=O)C(C(C)C)n2c1nc1c(O)cccc1c2=O` (stereo not drawn): the Potency entry in assay [1], in assay [2], in assay [3] and in assay [4] was “inactive” throughout.
For `COC(=O)C[C@H]1C(C)(C)[C@H](OC(=O)C(C)C)C2CC3=C4CC(=O)O[C@@H](c5ccoc5)[C@]4(C)CCC3[C@@]1(C)C2=O` (stereo partly drawn), the Potency result in assay [1], in assay [2], in assay [3] and in assay [4] was “inactive” each time.
In the case of `O=c1[nH]ccc2nc(-c3ccc(CN4CCC(c5nc(-c6ccccn6)n[nH]5)CC4)cc3)c(-c3ccccc3)cc12`, the Potency entry in assay [1], in assay [2], in assay [3] and in assay [4] was “inactive” in each case.
In the case of `NCCCCN(Cc1nc2ccccc2[nH]1)[C@H]1CCCc2cccnc21`, the Potency result in assay [1], in assay [2], in assay [3] and in assay [4] was “inactive” each time.
Turning to `CC(=O)O[C@@H]1CC2C(C)(C)C(=O)C=C[C@]2(C)C2CC[C@]3(C)C(=CC(=O)[C@@H]3c3ccoc3)[C@@]21C` (stereo partly drawn), the Potency entry in assay [1], in assay [2], in assay [3] and in assay [4] was “inactive” throughout.
Regarding `C/C1=C\CC(C)(C)/C=C/C/C(C(=O)O)=C/CC1`, the Potency result in assay [1], in assay [2], in assay [3] and in assay [4] was “inactive” each time.
In the case of `Cc1occc(=O)c1O[C@@H]1O[C@H](CO)[C@@H](O)[C@H](O)[C@H]1O`, the Potency entry in assay [1], in assay [2], in assay [3] and in assay [4] was “inactive” throughout.
On to `CC(C)CC(=O)OC[C@@]1(O)C[C@@]23CC[C@H]4[C@@](C)(CCC[C@@]4(C)C(=O)O)[C@@H]2CC[C@@H]1C3`, for which the Potency entry in assay [1], in assay [2], in assay [3] and in assay [4] was “inactive” throughout.
On to `C[C@@H]1[C@H]2[C@H](O[C@@H]3O[C@H](CO)[C@@H](O)[C@H](O)[C@H]3O)OC=C(C(=O)O)[C@H]2C[C@@H]1OC(=O)/C=C/c1ccc(O)cc1`, for which the Potency entry in assay [1], in assay [2] and in assay [3] was “inactive” in each case. Further, in assay [4], the Potency is 10.3 µM (active).
On to `C[C@H]1/C=C/C=C/C=C/C=C/C=C/[C@@H](O)[C@H](C(=O)O)[C@H](O)C[C@H](O)CCC[C@H](O)C[C@H](O)C[C@H](O)[C@@H](C)C(=O)O[C@@H]1C`, for which the Potency result in assay [1], in assay [2], in assay [3] and in assay [4] was “inactive” throughout.
Turning to `COc1ccc(/C=C/C(=O)N2CCCC2)cc1`, the Potency result in assay [1], in assay [2], in assay [3] and in assay [4] was “inactive” in each case.
For `C[C@@H]1O[C@@H](O[C@H]2[C@H](O[C@H]3[C@H](O[C@H]4CC[C@@]5(C)C(CC[C@]6(C)C5CC=C5[C@@H]7CC(C)(C)C[C@@H](O)[C@]7(C)CC[C@]56C)C4(C)C)O[C@H](C(=O)O)[C@@H](O)[C@@H]3O)O[C@H](C(=O)O)[C@H](O)[C@@H]2O)[C@H](O)[C@H](O)[C@H]1O` (stereo partly drawn), the Potency entry in assay [1] and in assay [2] was “inactive” each time. In addition, the outcome in assay [3] is “inactive [at 11.6 µM]”. For the same compound, in assay [4], the activity change, negative = thiol reactive is 56.2% [at 11.5 µM].
Consider `CC(=O)/C=C/[C@H]1[C@](C)(O)[C@@H](O)[C@H](O)C2C(C)(C)CCC[C@@]21C` (stereo partly drawn), for which the Potency entry in assay [1], in assay [2], in assay [3] and in assay [4] was “inactive” in each case.
In the case of `CC/C=C\C(O)C(O)C1=C(C)C(=O)C2(O1)C(=O)NC(OC)(C(=O)c1ccccc1)C2O` (stereo not drawn), the Potency entry in assay [1], in assay [2] and in assay [3] was “inactive” each time. Further, the Potency in assay [4] was 4.62 µM (active).
As to `C[C@H](O)C(O)(C(=O)OCc1ccccc1NC(=O)CCC(N)C(=O)O)[C@H](C)O` (stereo partly drawn), the Potency entry in assay [1], in assay [2], in assay [3] and in assay [4] was “inactive” each time.
On to `COC(=O)c1ccccc1O[C@@H]1O[C@H](CO[C@@H]2OC[C@@H](O)[C@H](O)[C@H]2O)[C@@H](O)[C@H](O)[C@H]1O`, for which the Potency entry in assay [1], in assay [2] and in assay [3] was “inactive” in each case. Also, the Potency in assay [4] is 5.19 µM (active).
On to `CC1(C)CC[C@]2(C(=O)O[C@@H]3O[C@H](CO)[C@@H](O)[C@H](O)[C@H]3O)CC[C@]3(C)C(=CCC4[C@@]5(C)CC[C@H](OC6OC(C(=O)O)C(OC7OC(CO)C(O)C(O)C7O)C(O)C6O)C(C)(C)C5CC[C@]43C)C2C1` (stereo partly drawn), for which the Potency result in assay [1] and in assay [2] was “inactive” throughout. Besides, in assay [3], the activity change, negative = inhibition is -0.627% [at 11.6 µM]. Also, the activity change, negative = thiol reactive in assay [4] was 280% [at 11.5 µM].
